The target of experiment [1] is T1, Aurora kinase A (Homo sapiens) (UniProt O14965).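 Also: values are mean percent inhibition.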
T1 sequence (whole entry): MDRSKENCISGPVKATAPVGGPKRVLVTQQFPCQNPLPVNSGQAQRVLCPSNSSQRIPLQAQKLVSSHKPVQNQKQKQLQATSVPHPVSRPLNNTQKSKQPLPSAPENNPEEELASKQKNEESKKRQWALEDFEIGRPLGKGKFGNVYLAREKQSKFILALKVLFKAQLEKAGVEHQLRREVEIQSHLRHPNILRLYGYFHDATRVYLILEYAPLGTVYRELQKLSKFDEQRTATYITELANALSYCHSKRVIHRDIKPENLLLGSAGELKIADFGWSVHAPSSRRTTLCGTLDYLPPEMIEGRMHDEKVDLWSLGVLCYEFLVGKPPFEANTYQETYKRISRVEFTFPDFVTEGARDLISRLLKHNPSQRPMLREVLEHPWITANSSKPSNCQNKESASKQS
The note with it: at 1 µM.

Experiment [2] addresses Aurora kinase B (Homo sapiens) (UniProt Q96GD4). The note with it: at 0.1 µM.
For experiment [3] the target is unchanged. The note with it: at 1 µM.
In experiment [4] the target is T2, Aurora kinase C (Homo sapiens) (UniProt Q9UQB9).
T2 sequence (whole entry): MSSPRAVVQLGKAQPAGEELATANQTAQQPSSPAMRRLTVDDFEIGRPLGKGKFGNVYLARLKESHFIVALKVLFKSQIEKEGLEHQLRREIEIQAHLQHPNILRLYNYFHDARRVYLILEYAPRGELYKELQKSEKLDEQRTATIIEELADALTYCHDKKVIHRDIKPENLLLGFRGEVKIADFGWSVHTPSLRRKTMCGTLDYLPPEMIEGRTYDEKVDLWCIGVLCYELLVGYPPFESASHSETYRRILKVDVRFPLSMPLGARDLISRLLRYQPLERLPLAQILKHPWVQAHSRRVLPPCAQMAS
The note with it: at 0.1 µM.

The target in experiment [5] is T2, Aurora kinase C (Homo sapiens). The conditions noted are these: at 1 µM.
The target in experiment [6] is Serine/threonine-protein kinase 10 (Homo sapiens) (UniProt O94804). The note with it: at 0.1 µM.
Chain of Serine/threonine-protein kinase 10 (Homo sapiens) (O94804 whole entry, looked up): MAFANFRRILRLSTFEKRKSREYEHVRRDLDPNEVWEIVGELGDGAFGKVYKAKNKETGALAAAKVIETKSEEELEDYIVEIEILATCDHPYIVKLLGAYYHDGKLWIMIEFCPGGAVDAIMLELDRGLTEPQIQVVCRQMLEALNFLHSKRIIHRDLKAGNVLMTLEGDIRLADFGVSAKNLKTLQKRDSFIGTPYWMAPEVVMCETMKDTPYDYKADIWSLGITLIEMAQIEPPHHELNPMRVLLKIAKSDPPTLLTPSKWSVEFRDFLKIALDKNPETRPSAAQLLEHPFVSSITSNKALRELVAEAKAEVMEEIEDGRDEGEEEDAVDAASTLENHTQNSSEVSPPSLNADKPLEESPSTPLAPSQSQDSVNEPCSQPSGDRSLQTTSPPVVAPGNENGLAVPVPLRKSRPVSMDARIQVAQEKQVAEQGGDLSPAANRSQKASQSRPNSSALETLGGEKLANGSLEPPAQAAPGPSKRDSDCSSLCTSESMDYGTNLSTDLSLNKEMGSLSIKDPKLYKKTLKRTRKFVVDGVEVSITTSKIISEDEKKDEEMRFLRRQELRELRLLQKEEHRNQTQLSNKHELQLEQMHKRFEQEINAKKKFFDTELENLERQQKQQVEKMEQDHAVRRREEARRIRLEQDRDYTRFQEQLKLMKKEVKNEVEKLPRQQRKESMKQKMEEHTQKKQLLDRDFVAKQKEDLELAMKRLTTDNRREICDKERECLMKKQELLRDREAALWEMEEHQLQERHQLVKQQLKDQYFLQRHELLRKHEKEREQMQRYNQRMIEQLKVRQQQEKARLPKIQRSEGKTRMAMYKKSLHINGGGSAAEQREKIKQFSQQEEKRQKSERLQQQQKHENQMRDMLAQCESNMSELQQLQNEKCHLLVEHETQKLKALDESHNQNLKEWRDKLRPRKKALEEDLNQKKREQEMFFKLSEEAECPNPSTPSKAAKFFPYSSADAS
For experiment [7] the target is unchanged. The conditions noted are these: at 1 µM.
For experiment [8], the target named is T3, Mitogen-activated protein kinase kinase kinase kinase 2 (Homo sapiens) (UniProt Q12851).
T3 sequence (whole entry): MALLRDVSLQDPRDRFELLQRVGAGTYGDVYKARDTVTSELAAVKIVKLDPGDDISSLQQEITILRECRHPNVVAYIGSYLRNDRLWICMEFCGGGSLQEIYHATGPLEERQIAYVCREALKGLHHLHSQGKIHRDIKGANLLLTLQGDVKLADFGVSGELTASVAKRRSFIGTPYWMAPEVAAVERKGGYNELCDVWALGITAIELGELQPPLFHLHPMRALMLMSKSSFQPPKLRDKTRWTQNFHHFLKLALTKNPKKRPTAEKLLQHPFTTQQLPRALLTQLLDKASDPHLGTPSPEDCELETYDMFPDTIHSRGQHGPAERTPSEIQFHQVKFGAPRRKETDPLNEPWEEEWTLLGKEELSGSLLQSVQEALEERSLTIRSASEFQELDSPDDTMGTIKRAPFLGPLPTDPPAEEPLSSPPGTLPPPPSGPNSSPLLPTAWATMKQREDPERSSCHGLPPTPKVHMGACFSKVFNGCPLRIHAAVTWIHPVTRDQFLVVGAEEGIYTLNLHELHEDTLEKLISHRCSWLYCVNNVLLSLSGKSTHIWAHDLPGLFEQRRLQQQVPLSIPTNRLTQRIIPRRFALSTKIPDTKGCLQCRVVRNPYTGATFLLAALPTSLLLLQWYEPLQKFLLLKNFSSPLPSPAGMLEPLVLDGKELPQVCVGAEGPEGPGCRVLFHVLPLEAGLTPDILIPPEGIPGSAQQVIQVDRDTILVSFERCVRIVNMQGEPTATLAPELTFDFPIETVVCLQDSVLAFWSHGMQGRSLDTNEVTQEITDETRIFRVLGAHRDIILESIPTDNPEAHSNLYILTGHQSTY
The conditions noted are these: at 0.1 µM.

The target in experiment [9] is T3, Mitogen-activated protein kinase kinase kinase kinase 2 (Homo sapiens). The note with it: at 1 µM.
For experiment [10], the target named is Mitogen-activated protein kinase kinase kinase kinase 4 (Homo sapiens) (UniProt O95819). The conditions noted are these: at 0.1 µM.
Chain of Mitogen-activated protein kinase kinase kinase kinase 4 (Homo sapiens) (O95819 2-1239 limits assumed): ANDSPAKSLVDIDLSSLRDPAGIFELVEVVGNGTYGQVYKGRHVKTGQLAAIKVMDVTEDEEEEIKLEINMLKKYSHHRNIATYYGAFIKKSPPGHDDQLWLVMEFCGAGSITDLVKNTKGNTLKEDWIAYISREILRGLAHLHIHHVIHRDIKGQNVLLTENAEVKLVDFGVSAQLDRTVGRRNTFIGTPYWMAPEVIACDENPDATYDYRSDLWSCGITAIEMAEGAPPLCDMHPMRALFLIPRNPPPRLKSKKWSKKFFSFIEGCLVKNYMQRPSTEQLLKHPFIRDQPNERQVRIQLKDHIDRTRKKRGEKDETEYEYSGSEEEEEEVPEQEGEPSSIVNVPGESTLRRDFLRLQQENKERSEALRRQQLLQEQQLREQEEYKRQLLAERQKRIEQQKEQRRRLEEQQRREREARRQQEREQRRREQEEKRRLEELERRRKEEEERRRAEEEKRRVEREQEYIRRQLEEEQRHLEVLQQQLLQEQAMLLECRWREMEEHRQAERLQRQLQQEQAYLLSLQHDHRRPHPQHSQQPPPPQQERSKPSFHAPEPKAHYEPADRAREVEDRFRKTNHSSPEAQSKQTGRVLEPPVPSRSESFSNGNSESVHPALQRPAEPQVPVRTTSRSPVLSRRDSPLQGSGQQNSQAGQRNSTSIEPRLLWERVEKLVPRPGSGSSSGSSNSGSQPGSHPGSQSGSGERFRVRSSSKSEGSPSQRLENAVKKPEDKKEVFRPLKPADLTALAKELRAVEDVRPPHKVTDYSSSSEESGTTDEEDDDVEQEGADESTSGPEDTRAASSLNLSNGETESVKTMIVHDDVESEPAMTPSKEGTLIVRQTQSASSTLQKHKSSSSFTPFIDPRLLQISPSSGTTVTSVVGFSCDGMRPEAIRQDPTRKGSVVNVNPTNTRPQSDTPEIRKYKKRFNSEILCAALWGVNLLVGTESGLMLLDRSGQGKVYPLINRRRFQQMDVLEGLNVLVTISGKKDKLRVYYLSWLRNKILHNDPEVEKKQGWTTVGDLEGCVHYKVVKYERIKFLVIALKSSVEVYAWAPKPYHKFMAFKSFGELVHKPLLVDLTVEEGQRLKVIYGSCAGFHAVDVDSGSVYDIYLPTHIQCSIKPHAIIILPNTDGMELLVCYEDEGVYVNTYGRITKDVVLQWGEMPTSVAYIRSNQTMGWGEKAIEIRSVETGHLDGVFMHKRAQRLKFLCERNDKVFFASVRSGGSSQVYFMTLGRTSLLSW
For experiment [11] the target is unchanged. The conditions noted are these: at 1 µM.
Experiment [12] concerns the target Dual specificity mitogen-activated protein kinase kinase 1 (Homo sapiens) (UniProt Q02750). The note with it: at 0.1 µM.
The target is the same in experiment [13]. The conditions noted are these: at 1 µM.
Experiment [14] concerns the target Misshapen-like kinase 1 (Homo sapiens) (UniProt Q8N4C8). The note with it: at 0.1 µM.
Experiment [15] shares this target. The note with it: at 1 µM.
In experiment [16] the target is T4, Serine/threonine-protein kinase 4 (Homo sapiens) (UniProt Q13043).
T4 sequence (whole entry): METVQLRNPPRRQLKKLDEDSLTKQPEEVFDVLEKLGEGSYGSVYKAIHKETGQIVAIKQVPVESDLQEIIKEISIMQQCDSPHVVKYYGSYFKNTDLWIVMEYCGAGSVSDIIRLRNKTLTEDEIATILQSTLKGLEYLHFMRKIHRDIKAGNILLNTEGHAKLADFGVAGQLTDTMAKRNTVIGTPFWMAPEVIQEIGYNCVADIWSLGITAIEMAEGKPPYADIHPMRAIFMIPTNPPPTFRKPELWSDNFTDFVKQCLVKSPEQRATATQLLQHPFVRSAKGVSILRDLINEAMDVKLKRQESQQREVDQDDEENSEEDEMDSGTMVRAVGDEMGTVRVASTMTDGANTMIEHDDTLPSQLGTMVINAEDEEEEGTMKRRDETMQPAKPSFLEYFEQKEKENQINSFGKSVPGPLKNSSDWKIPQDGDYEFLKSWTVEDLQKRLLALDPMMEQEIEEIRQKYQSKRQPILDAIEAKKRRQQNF
The note with it: at 0.1 µM.

The target in experiment [17] is T4, Serine/threonine-protein kinase 4 (Homo sapiens). The conditions noted are these: at 1 µM.
Experiment [18] has as its target T5, Serine/threonine-protein kinase 3 (Homo sapiens) (UniProt Q13188).
T5 sequence (whole entry): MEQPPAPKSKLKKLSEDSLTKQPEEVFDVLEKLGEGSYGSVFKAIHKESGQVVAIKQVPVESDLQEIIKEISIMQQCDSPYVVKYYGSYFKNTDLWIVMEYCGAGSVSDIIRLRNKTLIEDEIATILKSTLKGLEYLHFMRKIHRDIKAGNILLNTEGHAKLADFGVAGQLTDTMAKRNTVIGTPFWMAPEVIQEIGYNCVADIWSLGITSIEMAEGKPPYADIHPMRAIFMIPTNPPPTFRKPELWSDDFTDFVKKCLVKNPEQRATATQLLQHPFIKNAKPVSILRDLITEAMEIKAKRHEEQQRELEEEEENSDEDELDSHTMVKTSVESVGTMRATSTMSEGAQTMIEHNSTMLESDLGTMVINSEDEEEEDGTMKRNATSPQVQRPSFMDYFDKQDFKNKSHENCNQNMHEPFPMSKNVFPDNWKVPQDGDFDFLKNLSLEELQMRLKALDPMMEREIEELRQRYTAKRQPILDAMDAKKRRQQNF
The note with it: at 0.1 µM.

For experiment [19], the target named is T5, Serine/threonine-protein kinase 3 (Homo sapiens). The note with it: at 1 µM.
Experiment [20] deals with Serine/threonine-protein kinase 26 (Homo sapiens) (UniProt Q9P289). The conditions noted are these: at 0.1 µM.
Chain of Serine/threonine-protein kinase 26 (Homo sapiens) (Q9P289 2-416 limits assumed): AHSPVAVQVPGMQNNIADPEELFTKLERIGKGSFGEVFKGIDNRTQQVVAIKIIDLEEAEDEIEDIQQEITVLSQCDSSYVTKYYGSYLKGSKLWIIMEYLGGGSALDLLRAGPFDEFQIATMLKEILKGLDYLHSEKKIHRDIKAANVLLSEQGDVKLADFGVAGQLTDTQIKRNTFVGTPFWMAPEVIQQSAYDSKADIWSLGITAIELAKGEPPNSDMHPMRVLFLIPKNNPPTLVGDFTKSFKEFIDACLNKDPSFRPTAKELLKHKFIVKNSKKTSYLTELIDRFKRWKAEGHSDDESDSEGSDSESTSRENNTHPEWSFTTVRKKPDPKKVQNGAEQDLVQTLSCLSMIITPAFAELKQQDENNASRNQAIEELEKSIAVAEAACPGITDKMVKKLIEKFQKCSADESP

What is called inhibition is the relative decrease from the control value, in per cent.

Chain of Dual specificity mitogen-activated protein kinase kinase 1 (Homo sapiens) (Q02750 whole entry): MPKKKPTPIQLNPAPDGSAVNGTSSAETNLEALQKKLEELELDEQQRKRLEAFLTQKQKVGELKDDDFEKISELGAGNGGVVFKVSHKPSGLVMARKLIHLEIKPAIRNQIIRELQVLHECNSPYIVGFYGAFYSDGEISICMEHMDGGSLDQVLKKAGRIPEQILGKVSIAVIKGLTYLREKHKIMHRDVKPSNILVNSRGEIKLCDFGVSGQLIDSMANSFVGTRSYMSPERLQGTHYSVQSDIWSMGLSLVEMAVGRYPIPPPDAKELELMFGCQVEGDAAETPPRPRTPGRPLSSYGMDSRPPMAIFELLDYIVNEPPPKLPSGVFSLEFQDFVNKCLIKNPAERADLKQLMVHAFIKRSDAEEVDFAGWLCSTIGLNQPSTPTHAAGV
Chain of Aurora kinase B (Homo sapiens) (Q96GD4 whole entry): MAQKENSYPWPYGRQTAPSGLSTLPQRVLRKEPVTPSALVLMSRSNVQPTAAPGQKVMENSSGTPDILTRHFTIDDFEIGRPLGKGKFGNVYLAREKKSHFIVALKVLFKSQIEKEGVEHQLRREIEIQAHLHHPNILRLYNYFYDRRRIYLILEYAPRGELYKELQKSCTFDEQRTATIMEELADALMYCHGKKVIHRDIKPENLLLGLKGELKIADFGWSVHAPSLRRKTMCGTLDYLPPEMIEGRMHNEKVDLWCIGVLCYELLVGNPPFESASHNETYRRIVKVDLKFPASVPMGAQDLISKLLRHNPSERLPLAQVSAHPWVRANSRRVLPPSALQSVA
Chain of Misshapen-like kinase 1 (Homo sapiens) (Q8N4C8 whole entry, looked up): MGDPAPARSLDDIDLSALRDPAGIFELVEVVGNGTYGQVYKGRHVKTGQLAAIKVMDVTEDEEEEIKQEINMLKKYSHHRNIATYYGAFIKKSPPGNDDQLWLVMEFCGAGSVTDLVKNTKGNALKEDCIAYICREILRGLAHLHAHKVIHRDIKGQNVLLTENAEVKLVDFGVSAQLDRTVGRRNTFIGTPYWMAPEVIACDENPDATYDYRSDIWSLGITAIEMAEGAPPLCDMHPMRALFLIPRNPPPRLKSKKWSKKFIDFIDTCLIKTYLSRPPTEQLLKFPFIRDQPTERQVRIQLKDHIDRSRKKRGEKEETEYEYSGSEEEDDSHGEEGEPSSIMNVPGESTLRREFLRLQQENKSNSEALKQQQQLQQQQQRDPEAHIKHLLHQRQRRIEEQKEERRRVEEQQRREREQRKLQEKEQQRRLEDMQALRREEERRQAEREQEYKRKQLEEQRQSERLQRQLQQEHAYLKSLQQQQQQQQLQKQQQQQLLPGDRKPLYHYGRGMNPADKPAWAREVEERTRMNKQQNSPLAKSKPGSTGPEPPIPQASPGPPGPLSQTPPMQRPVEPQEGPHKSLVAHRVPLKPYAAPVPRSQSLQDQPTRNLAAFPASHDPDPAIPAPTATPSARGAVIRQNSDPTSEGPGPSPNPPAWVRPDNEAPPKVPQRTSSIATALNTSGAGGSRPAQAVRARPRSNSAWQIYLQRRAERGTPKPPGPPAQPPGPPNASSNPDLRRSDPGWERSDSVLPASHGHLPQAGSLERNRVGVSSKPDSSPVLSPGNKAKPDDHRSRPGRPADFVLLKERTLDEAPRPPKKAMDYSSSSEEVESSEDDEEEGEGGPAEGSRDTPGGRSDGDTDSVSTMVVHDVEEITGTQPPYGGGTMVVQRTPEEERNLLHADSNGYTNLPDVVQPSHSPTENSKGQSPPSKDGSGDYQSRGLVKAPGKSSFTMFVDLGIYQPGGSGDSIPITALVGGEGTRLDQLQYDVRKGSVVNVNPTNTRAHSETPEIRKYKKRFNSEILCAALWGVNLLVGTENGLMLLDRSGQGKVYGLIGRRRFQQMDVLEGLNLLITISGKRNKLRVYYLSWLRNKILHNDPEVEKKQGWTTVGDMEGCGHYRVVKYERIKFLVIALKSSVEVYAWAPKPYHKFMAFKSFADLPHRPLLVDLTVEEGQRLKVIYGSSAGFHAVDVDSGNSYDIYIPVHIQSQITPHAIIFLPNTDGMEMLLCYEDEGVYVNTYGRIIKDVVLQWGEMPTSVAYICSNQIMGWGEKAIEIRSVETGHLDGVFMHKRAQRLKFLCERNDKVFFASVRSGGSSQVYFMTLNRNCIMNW

`COc1ccc(-c2nn3ncccc3c2-c2ccnc(Nc3cccc(C(F)(F)F)c3)n2)cc1`: the inhibition in [1] was 5.62%; in [2], 1.05%; in experiment [3], 5.57%; in experiment [4], 1.98%; in experiment [5] it was 5.91%; in experiment [6] it was 6.76%. In addition, the inhibition in experiment [7] worked out at 12.3%; in [8], 2.11%; in experiment [9], 1.6%; in experiment [10] it was 3.02%; in [11] it was 4.62%; in experiment [12] it was 1.9%. For the same molecule, the inhibition in experiment [13] was 2.55%; in experiment [14], 5.18%; in experiment [15], 5.08%; in experiment [16], 1.69%; in experiment [17], 2.89%; in experiment [18] it was 4.76%. The inhibition is 5.12% in experiment [19] and -0.3% in experiment [20].
In the case of `COc1cccc(-n2ncc3c(N/N=C/c4ccc(C)cc4)ncnc32)c1`, the inhibition in [1] amounted to 11.8%; in experiment [2], 4.27%; in experiment [3] it was 6.65%; in [4], 1.92%; in [5], 4.66%; in experiment [6] it was 5.12%. Moreover, the inhibition in experiment [7] came out at 10.9%; in experiment [8], 0.91%; in experiment [9], 4.23%; in experiment [10] it was 4.74%; in experiment [11] it was 21%; in experiment [12], 4.05%. The inhibition was 3.78% in [13]; 7.18% in experiment [14]; 16.1% in experiment [15]; 5.34% in experiment [16]; 13.2% in [17]; 6.16% in experiment [18]. In addition, the inhibition in experiment [19] was 11.4%; in [20] it was -1.81%.
Consider `COc1cccc(-n2nc(C)c3c(N/N=C(\C)c4ccncc4)ncnc32)c1`, for which the inhibition in [1] was 0.79%; in experiment [2], 2.73%; in [3], 3.95%; in experiment [4] it was 0.6%; in [5] it was 4.15%; in experiment [6], 0.54%. In addition, the inhibition in experiment [7] is 3.61%; in experiment [8], -0.39%; in [9], 0.32%; in experiment [10], 1.37%; in experiment [11], 4.83%; in experiment [12], -0.14%. Further, the inhibition in experiment [13] was -0.11%; in [14], 1.43%; in [15] it was 6.12%; in [16] it was 1.29%; in [17], 1.63%; in experiment [18], 1.78%. Also, the inhibition in [19] is 3.56%; in [20], -0.95%.
For the molecule `COC(=O)Nc1nc2cc(Oc3ccc(NC(=O)Nc4cccc(Br)c4)cc3)ccc2[nH]1`, the inhibition in [1] is 7.48%; in [2], 8.64%; in [3] it was 21%; in experiment [4], 11.4%; in experiment [5] it was 42.5%; in experiment [6] it was 20.5%. Besides, the inhibition came out at 34.2% in [7]; 3.41% in [8]; 10.2% in experiment [9]; 3.09% in [10]; 5.51% in experiment [11]; 5.03% in experiment [12]. Besides, the inhibition is 4% in experiment [13]; 4.61% in experiment [14]; 5.66% in experiment [15]; 3.52% in experiment [16]; 2.71% in experiment [17]; 3.41% in experiment [18]. Moreover, the inhibition in experiment [19] amounted to 3.92%; in experiment [20], 0.49%.
Consider `C[C@@H](Oc1cc(-n2cnc3ccc(OC[C@@H](O)CO)cc32)sc1C(N)=O)c1ccccc1Cl`, for which the inhibition in [1] is 2.13%; in experiment [2], 0.7%; in experiment [3], 1.36%; in experiment [4], -1.38%; in [5], -2.42%; in experiment [6], 48.1%. For the same molecule, the inhibition in experiment [7] is 85.7%; in [8], 3.67%; in [9] it was 16.4%; in experiment [10] it was -0.19%; in [11] it was 4.28%; in [12] it was -0.54%. In addition, the inhibition was 0.3% in [13]; -1.25% in experiment [14]; 2.89% in experiment [15]; 3.22% in [16]; 34.1% in experiment [17]; 2.75% in experiment [18]. In addition, the inhibition in [19] is 25.7%; in experiment [20] it was -0.27%.
Regarding `FC(F)(F)c1ccc(-c2nn3ncccc3c2-c2ccnc(Nc3ccc4c(c3)OCCO4)n2)cc1`, the inhibition in experiment [1] was 29.2%; in [2] it was 7.15%; in experiment [3] it was 11.2%; in experiment [4], 4.98%; in experiment [5], 12.1%; in [6] it was 10.5%. For the same molecule, the inhibition was 30.1% in experiment [7]; 6.41% in [8]; 6.88% in experiment [9]; 3.6% in experiment [10]; 12% in experiment [11]; 1.64% in experiment [12]. Besides, the inhibition in experiment [13] was -1.13%; in experiment [14], 2.9%; in experiment [15], 11.5%; in [16], 3.87%; in experiment [17], 7.46%; in [18], 4.21%. For the same molecule, the inhibition turned out to be 8.12% in experiment [19] and 6.19% in [20].
